Records with an inconclusive call do not appear. Active and inactive are the calls of the source.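 How the source made its calls, unless noted: active means RAM network inhibition above 8.4% in each of two replicates, 3 SD over the compound average; inconclusive means above 8.4% inhibition in only one replicate; inactive means 8.4% inhibition or less in each replicate.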
Assays:
[1] = biological target: Pantothenate synthetase (Mycobacterium tuberculosis (strain ATCC 25618 / H37Rv)) (UniProt P9WIL5); test: Coupled enzyme confirmation of inhibitors against recombinant Mtb PanC (AID 375; call rule not given here;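 further: 0% = full reaction with vehicle and 100% = no enzyme background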); conditions: coupled enzyme assay; at 10 µM, stronger effect = higher value
Sequence of Pantothenate synthetase (Mycobacterium tuberculosis (strain ATCC 25618 / H37Rv)) (P9WIL5 whole entry, looked up): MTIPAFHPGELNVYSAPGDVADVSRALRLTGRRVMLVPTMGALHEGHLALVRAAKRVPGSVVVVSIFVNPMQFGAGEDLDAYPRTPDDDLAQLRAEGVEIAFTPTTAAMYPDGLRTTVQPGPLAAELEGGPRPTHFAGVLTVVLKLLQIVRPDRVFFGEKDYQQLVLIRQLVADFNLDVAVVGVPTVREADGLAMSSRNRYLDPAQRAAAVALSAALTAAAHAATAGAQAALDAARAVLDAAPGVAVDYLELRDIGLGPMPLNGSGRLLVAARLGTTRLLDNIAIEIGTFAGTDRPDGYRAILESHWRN

[2] = Her2 expression decrease, cell viability multiplex – SKBR3 breast tumor cells, AlphaScreen, ATP viability, primary screen (AID 461;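 active means Her2 level under about 52% in both replicate screens, with viability over 70% of control, limit read from the data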;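 on Her2 level: lower value means less Her2 protein in the cells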;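 on viability: percent of carrier control wells set as 100% viability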); conditions: SKBR3 Her2 protein level, 18-24 h, measured here: SKBR3 viability, ATP luminescence, at 10 µM
[3] = biological target: Receptor tyrosine-protein kinase erbB-2 (Homo sapiens) (UniProt P04626); test: as above; conditions: 18-24 h, at 10 µM, stronger effect = lower value
Sequence of Receptor tyrosine-protein kinase erbB-2 (Homo sapiens) (P04626 whole entry, looked up): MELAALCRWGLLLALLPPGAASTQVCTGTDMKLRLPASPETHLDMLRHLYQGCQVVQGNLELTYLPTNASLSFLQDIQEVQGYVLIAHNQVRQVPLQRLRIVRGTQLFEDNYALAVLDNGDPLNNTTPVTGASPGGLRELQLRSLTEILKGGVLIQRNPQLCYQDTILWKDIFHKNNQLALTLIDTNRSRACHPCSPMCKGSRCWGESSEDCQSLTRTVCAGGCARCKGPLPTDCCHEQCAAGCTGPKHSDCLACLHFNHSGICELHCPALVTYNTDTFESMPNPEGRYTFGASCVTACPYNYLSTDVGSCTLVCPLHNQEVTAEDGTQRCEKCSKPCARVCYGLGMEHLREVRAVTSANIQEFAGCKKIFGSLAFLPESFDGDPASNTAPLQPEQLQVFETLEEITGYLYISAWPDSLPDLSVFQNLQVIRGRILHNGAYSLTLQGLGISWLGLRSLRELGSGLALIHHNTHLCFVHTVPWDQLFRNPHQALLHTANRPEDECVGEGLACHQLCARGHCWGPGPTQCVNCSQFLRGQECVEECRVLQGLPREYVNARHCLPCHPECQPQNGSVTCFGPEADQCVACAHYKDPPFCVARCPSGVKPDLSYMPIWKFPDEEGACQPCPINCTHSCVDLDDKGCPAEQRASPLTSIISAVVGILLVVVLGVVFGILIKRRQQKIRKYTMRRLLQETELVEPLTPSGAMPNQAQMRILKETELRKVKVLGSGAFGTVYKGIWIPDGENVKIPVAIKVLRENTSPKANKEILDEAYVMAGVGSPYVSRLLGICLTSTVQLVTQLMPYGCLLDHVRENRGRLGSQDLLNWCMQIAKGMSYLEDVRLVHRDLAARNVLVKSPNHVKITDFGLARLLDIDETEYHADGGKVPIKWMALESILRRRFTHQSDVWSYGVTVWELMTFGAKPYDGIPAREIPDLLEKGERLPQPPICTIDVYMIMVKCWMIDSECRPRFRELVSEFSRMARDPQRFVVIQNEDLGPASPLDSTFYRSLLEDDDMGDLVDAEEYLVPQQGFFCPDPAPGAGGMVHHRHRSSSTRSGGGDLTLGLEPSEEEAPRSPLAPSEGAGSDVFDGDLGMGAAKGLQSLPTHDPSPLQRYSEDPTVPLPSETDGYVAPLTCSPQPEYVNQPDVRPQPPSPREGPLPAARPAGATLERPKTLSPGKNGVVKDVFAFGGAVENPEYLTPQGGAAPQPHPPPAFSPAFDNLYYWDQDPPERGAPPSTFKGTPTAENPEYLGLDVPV

[4] = reduced viability of SK-BR-3 breast cancer cells – cell-based, 24 h, human, pilot screen (AID 572;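 active means viability at or below 10% of carrier control in both of two separate runs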;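 further: compound exposure lasted between 18 and 24 h rather than exactly 24 h; 100% = carrier-treated control wells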); conditions: SK-BR-3 viability, CellTiter-Glo luminescence, at 10 µM, stronger effect = lower value
[5] = HUVEC growth inhibition – cell-based, human, primary screen (AID 575;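 active means viability at or below 30% in both replicate assays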;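 further: 100% = median of untreated cell wells with 0.1% DMSO on each plate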); conditions: HUVEC proliferation, CellTiter-Glo luminescence, 72 h; at 10 µM; stronger effect = lower value
[6] = MRP1 drug-resistance reversers in H69AR cells – cell-based, doxorubicin co-treatment, pilot screen (AID 601;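 active means viability loss from added drug above about 55%, and viability with drug at most 40%, in both replicates, limit read from the data, passing the limit was not always enough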); conditions: CellTiter-Glo, 72 h, at 10 µM; for differential viability (reversal): stronger effect = higher value
[7] = yeast transport mutant growth inhibition pilot in 384-well plates, post-Golgi transport modulator project (AID 636; in the data active means inhibition above about 31%); conditions: absorbance 615 nm, about 18 h, stronger effect = higher value
[8] = growth suppression of yeast trafficking mutant, preliminary HTS, modulators of trafficking downstream of Golgi apparatus project, 1536-format plate, OD 615 nm (AID 637; in the data active means inhibition above about 30%); conditions: yeast transport mutant growth, absorbance 615 nm, 18 h; stronger effect = higher value
[9] = S. cerevisiae growth inhibition in permissive medium (OD615), pilot counter-assay for S. cerevisiae lifespan shortening project, permissive growth control (AID 705;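 active means growth inhibition above 25% in both replicates, a cutoff set 3 SD above the mean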); conditions: OD615, 24 h, at 10 µM, stronger effect = higher value
[10] = S. cerevisiae growth inhibition in restrictive medium, OD615, pilot screen, restrictive growth control, yeast lifespan reduction project (AID 706;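 active means growth inhibition above a set limit, 3 SD over mean compound inhibition, in both replicates, cut at about 43% in these data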;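 further: modified DeaD lifespan yeast strain shifted to restrictive glucose medium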); conditions: OD615, 48 h, at 10 µM, stronger effect = higher value
[11] = doxorubicin toxicity protection in MRP-1 cells – H69AR cells, CellTiter-Glo, duplicate, MRP-1 activator project, pilot screen (AID 807;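 active means viability increase at or above a cutoff of the median across tested compounds plus 3 SD, cut at about 8.5% in these data, passing the limit was not always enough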;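 further: compound pretreatment 18-22 h then 72 h combined with doxorubicin; 0% = doxorubicin alone and 100% = vehicle without doxorubicin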); conditions: H69AR viability with doxorubicin, CellTiter-Glo luminescence; at 10 µM; stronger effect = higher value
[12] = viability of HCT116 without oncogenic beta-catenin – human colon tumor cells, pilot screen (AID 823;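 active means cell viability at or below a set limit in both duplicate runs, the limit being the all-compound median minus 4 SD, cut at about 23% in these data, passing the limit was not always enough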;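 further: 0% = wells killed by 20 µM Hyamine and 100% = untreated DMSO cell wells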); conditions: HCT116 beta-catenin knockout viability, CellTiter-Glo, 60 h; at 10 µM; stronger effect = lower value
[13] = RAM pathway blockade in budding yeast – dse1pr::URA3 reporter, 5-FOA selection, pilot screen (AID 869;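 active means inhibition over a set limit, the all-compound mean plus 3 SD, in both replicate runs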;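 further: 0% = DMSO wells with no growth and 100% = 10 µM 1-NA-PP1 with full growth; RAM network block rescues cells from 5-FOA so hits raise OD615 growth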); conditions: S. cerevisiae dse1pr::URA3 5-FOA growth, OD615, 2 d, at 10 µM, stronger effect = higher value
[14] = RAM signaling pathway blockade in yeast – S. cerevisiae, Pdr1DBD-CYC8 efflux-inhibited sensitized strain, primary screen (AID 1298);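 further: 0% = DMSO untreated cells without growth and 100% = 10 µM 1-NA-PP1 full growth; higher means more yeast growth rescued from 5-FOA killing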; conditions: S. cerevisiae cbk1-as DSE1-URA3 strain, 5-FOA growth OD615, 2 d; at 50 µM; stronger effect = higher value
[15] = viability of PTEN-null HCT116 cells – cell-based, HCT116 clonal line, CellTiter-Glo, pilot screen (AID 824;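 active means viability at or below 27.92% in each of two runs, the all-compound median minus 4 SD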;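 further: 0% = 20 µM Hyamine control and 100% = vehicle cell control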); conditions: HCT116 PTEN-deleted viability, 60 h, at 10 µM, stronger effect = lower value
[16] = H69AR cell proliferation blockers – human, duplicate replicates, primary screen (AID 580;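 active means viability at or under a set limit in both replicates, limit being median viability minus 3 SD, cut at about 48% in these data, passing the limit was not always enough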;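 further: 100% = mean luminescence of untreated wells and 0% = no signal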); conditions: H69AR lung tumor cells viability, ATP luminescence, 72 h; at 10 µM; stronger effect = lower value
[17] = H69AR cells + 2 uM doxorubicin, measured here: viability with 2 uM doxorubicin, stronger effect = lower value
[18] = H69AR cells, compound alone cytotoxicity

Compound | inhibition [1] | viability [2] | Her2 level [3] | viability [4] | viability [5] | differential viability (reversal) ([6]; H69AR cells + 2 uM doxorubicin) | viability [6, 17] | viability [6, 18] | inhibition [7] | inhibition [8] | growth inhibition [9] | growth inhibition [10] | viability increase [11] | viability [12] | inhibition [13] | RAM network inhibition [14] | viability [15] | viability [16]
CCOc1ccc(C2SCC(=O)Nc3c2c(=O)[nH]n3C2CCCCCC2)cc1 (centres undefined) | 0% (inactive) | 110% | 108% (inactive) | 110% (inactive) | 63.8% (inactive) | 1.13% (inactive) | 57.2% | 58.3% | -5.2% (inactive) | -7.62% (inactive) | -17.8% (inactive) | -3.29% (inactive) | -7.49% (inactive) | 97.7% (inactive) | 2.26% (inactive) | 4% (inactive) |  | 
Cc1cc(OC(=O)c2ccco2)c2c3c(c(=O)oc2c1)CCC3 |  |  |  |  |  |  |  |  |  |  | 2.81% (inactive) | -1.05% (inactive) | -1.26% (inactive) | 94.3% (inactive) |  | 4.5% (inactive) | 85.2% (inactive) | 
O=P(OCC(F)(F)C(F)F)(N1CCCCC1)N1CCCCC1 | 3% (inactive) | 104% | 108% (inactive) | 104% (inactive) | 106% (inactive) | 17.1% (inactive) | 99.9% | 117% | 2.67% (inactive) | -7.9% (inactive) | -8.86% (inactive) | -5.09% (inactive) | -0.61% (inactive) | 89% (inactive) | 0.595% (inactive) | 3.2% (inactive) | 95.5% (inactive) | 117% (inactive)
CCCCNC(=O)c1c(N)n(CCCOC)c2nc3ccccc3nc12 | 0% (inactive) | 89% | 82% (inactive) | 89% (inactive) | 71.8% (inactive) | -25.4% (inactive) | 79.4% | 54% | 1.1% (inactive) | 5.24% (inactive) | 1.92% (inactive) | -1.88% (inactive) | -6.16% (inactive) | 68.5% (inactive) | 0.37% (inactive) | -3.2% (inactive) | 67.8% (inactive) | 
CC1(C)Cc2c(sc3c2C(=O)NC(c2cccnc2)N3)CO1 (centres undefined) | 7% (inactive) | 113% | 83.5% (inactive) | 113% (inactive) | 102% (inactive) | 12.8% (inactive) | 85.7% | 98.5% | -3.47% (inactive) | 1.48% (inactive) | -16.3% (inactive) | 11.8% (inactive) | -2.97% (inactive) | 107% (inactive) | 1.58% (inactive) | 5.15% (inactive) |  | 98.5% (inactive)
COC(=NC1CCCC1)C(O)c1c[nH]c2ccccc12 (centres undefined) | 0% (inactive) | 101% | 103% (inactive) | 101% (inactive) | 102% (inactive) | 1.98% (inactive) | 106% | 108% | -0.82% (inactive) | -4.44% (inactive) | -12.2% (inactive) | -12.5% (inactive) | -4.16% (inactive) |  | 0.825% (inactive) | 0.62% (inactive) | 81.2% (inactive) | 108% (inactive)
Cc1cccc(-n2c(-c3ccco3)nc3ccccc3c2=O)n1 | 0% (inactive) | 105% | 98.5% (inactive) | 105% (inactive) | 111% (inactive) | -2.13% (inactive) | 90% | 87.9% | -0.54% (inactive) | 49.3% (active) | -16.8% (inactive) | -15.7% (inactive) | 0.12% (inactive) | 108% (inactive) | 0.505% (inactive) | 0.8% (inactive) | 99.7% (inactive) | 87.9% (inactive)
C=Cn1ccnc1P(=S)(c1nccn1C=C)C1CCCCC1 |  |  |  |  |  |  |  |  |  |  | 0.2% (inactive) | -2.3% (inactive) | -1.76% (inactive) | 92.3% (inactive) | 0.82% (inactive) | 3.48% (inactive) | 93.1% (inactive) | 
CCN(c1ccc(C(O)(C(=O)OC)C(F)(F)F)cc1)S(=O)(=O)c1ccccc1 (centres undefined) |  |  |  |  |  |  |  |  |  |  | -4.31% (inactive) | -3.91% (inactive) | 0.9% (inactive) | 99.4% (inactive) | -0.62% (inactive) | 4.74% (inactive) | 102% (inactive) | 
O=C1CC(N2CC=C(c3ccccc3)CC2)C(=O)N1c1ccc(F)cc1 (centres undefined) |  |  |  |  |  |  |  |  |  |  | -7.4% (inactive) | -4.17% (inactive) | 3.41% (inactive) | 98.8% (inactive) | 0.99% (inactive) | 5.39% (inactive) | 97.3% (inactive) | 
CCc1ccc(OCCCN=C(C)c2c(O)n(C)c(=O)n(C)c2=O)cc1 | 0% (inactive) | 92% | 85.5% (inactive) | 92% (inactive) | 77.7% (inactive) | 1.31% (inactive) | 83.8% | 85.1% | -1.95% (inactive) | 1.83% (inactive) | -6.49% (inactive) | -4.79% (inactive) | 0.23% (inactive) | 77.3% (inactive) | 0.12% (inactive) | -0.72% (inactive) | 80.8% (inactive) | 85.1% (inactive)
C=CCOC(=O)COc1cc(C)cc2oc(=O)c3c(c12)CCC3 | 1% (inactive) |  |  | 81% (inactive) | 97.2% (inactive) | -2.28% (inactive) | 86.7% | 84.4% | -5.73% (inactive) | -0.73% (inactive) | -7.89% (inactive) | -2.46% (inactive) | -0.23% (inactive) | 90.7% (inactive) | 1.63% (inactive) | 6.89% (inactive) | 99.4% (inactive) | 84.4% (inactive)

— PubChem BioAssay
